High-throughput results from PubChem BioAssay.
A selection: hits, their analogues and other compounds. The true share with any hit is near 1.9%.
bovine MsrA act: bovine methionine sulfoxide reductase A activation | 360,000 compounds, 0.3% hits | AID 602163 | activation, % at 10.6 µM | purified bovine MsrA, absorbance read-out; in the data active = activation above about 7.5%;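 also: 0% = vehicle and 100% = reference activator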
HTR5A inv ag: HTR5A inverse agonism, opioid heterodimer counter-screen. P47898. HTR5A cell line, luminescence. inhibition, % at 9.3 µM. 340,000 compounds, 0.083% hits; in the data active = inhibition mostly above about 23%, no sharp cut-off; inactive = mostly below about 18%;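 also: 0% = cells with DMSO and 100% = no-cell wells with DMSO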
Target sequence (P47898 whole entry, looked up): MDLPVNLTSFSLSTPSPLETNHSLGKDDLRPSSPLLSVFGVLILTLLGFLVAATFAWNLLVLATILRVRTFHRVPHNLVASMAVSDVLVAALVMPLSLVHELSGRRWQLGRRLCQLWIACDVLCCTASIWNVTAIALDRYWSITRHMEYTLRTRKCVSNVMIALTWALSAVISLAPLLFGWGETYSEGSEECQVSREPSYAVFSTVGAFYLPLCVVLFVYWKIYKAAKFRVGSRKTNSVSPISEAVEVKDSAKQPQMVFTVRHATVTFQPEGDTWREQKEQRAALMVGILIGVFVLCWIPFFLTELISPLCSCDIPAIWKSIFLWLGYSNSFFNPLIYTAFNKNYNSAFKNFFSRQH
MOR-DOR ag: OPRM1-OPRD1 heterodimerization agonism | 340,000 compounds, 0.3% hits | cells, luminescence | AID 504326 | activation, % at 9.3 µM | P35372+P41143; in the data active = activation above about 18%;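 also: 0% = vehicle-treated cells and 100% = reference agonist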
MsrA inhibitor: inhibits bovine methionine sulfoxide reductase A. inhibition, % at 15.5 µM. 360,000 compounds, 0.75% hits. purified bovine MsrA, absorbance read-out. AID 651718;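 also: 0% = vehicle wells with enzyme and 100% = reference inhibitor wells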
HTR5A ag ctr: counter-screen for OPRM1-OPRD1 agonists: human HTR5A agonism; HTR5A agonist assay, luminescence, cell-based; activation, % at 9.3 µM; AID 504692; 340,000 compounds, 0.61% hits; in the data active = activation mostly above about 9.5%, no sharp cut-off; inactive = mostly below about 7.6%;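 also: 0% = cells with vehicle only and 100% = reference agonist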
MOR-DOR inv ag: inverse agonists of human mu-delta opioid receptor heterodimerization; P35372+P41143; cell-based MOR-DOR heterodimer luminescence, inverse agonism; inhibition, % at 9.3 µM; 340,000 compounds, 0.21% hits; AID 504357; in the data active = inhibition above about 22%, passing the limit was not always enough;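 also: 0% = cells with DMSO and 100% = wells without cells with DMSO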
MsrA conf: bovine MsrA inhibition, confirmed. inhibition, % at 15.5 µM. 2,300 compounds, 41% hits. purified bovine MsrA, absorbance read-out. shares compounds with MsrA inhibitor;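 also: coupled to thioredoxin reductase with NADPH and selenocystamine and DMSO as substrate; 0% = vehicle only and 100% = full effect of reference inhibitor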
Starred values were filed as active, the others as inactive; . = no result given. Rule as the data show it, unless noted: active = inhibition above about 4.5%; inactive = the rest.

SMILES	bovine MsrA act	HTR5A inv ag	MOR-DOR ag	MsrA inhibitor	HTR5A ag ctr	MOR-DOR inv ag	MsrA conf
Cc1cc(/C=C(/C#N)C(=O)O)c(C)n1CCC(C)C	-6	9	0	4.8*	5	2	3
CCOCCn1c(=NC(=O)CSCC(=O)Nc2cc(C)on2)sc2cc(OC)ccc21	-3	-3	-3	6.3*	-4	18	2
O=S(=O)(NCc1ccccc1)c1cc(Br)ccc1Br	.	.	.	0	.	.	.
c1ccc(-n2cc(CNCCc3cscn3)c(-c3ccc4c(c3)OCO4)n2)cc1	-3	-2	1	6.3*	1	-5	1
COc1cc(-c2ccc(Nc3ccccc3C(=O)O)c(OC)c2)ccc1Nc1ccccc1C(=O)O	-7	-5	-2	4.9*	2	10	5.3*
O=C1OCC2=Nc3cccc4cccc(c34)N12	.	.	.	1	.	.	.
O=C1NC[C@H](CCCCN2C[C@H](Cc3ccccc3)N(CCc3ccc(O)cc3)C(=O)C2=O)N(CCc2ccccc2)C1=O	-6	.	.	0	.	.	.
COc1ccc(OCC(=O)NNC(=S)NC(=O)C2CC2)cc1	0	-2	-3	0	1	18	.
CCC(=O)N1c2ccccc2NC2=C(C(=O)CCC2)C1c1cccnc1 (stereo not given)	-5	27	-1	4.8*	-2	7	3
Cc1cc2nc(-c3ccc(SCC(=O)Nc4ccc(S(=O)(=O)N5CCCC5)cc4)nc3)[nH]c2cc1C	-8	-20	2	5.0*	-1	-9	3
N#C/C(=C/Nc1ccccc1)c1ccsc1	-15	-4	2	4.8*	1	-9	2
O=C1c2ccccc2C(=O)c2c1cccc2N1CCCC1	2	6	7	36*	-2	-33	0
CC(C)CNc1cccc2c1S(=O)(=O)N[C@@H](Cc1ccccc1)CO2	.	.	.	0	.	.	.
C[C@@H]1Cn2cnc(C(=O)N(C)Cc3ccccc3)c2C(=O)N1	.	.	.	0	.	.	.
Cc1cccc(NC(=S)N/N=C2/CCCCc3ccccc32)c1	-7	43	-3	0	-12	16	.
CCCc1nn2c(N)c(/C=C3\C=Nc4ccccc43)c(=O)nc2s1	-4	-13	-3	-1	-2	13	.
Cc1ccc(N/N=C/c2ccncc2)cc1	-2	2	-6	0	-1	31	.
N=C1/C(=C/c2cccn2-c2ccc([N+](=O)[O-])cc2)C(=O)N=C2SC=CN12	2	9	18	0	-3	-108	.
COCCCNC(=S)N/N=C/c1ccc2c(c1)OCO2	-4	.	.	5.5*	.	.	4.9*
O=C(CN1C(=O)S/C(=C\C=C\c2ccccc2)C1=O)NC1CCS(=O)(=O)C1 (stereo not given)	-7	-16	-4	3	-2	18	.
COc1ccc(-n2c(/C=C(\C)O)nc(=O)c3c(C)cc(C)nc32)cc1	-4	7	0	5.8*	2	-1	4
Cc1cn(CC(=O)NCc2ccc3c(c2)OCO3)c(=O)[nH]c1=O	-3	-7	-5	0	2	21	.
C[C@H]1CN([C@@H](C)CO)C(=O)CCCn2nncc2CO[C@@H]1CN(C)S(=O)(=O)c1cccs1	.	.	.	0	.	.	.
O=C(N/N=C/c1ccc(O)c([N+](=O)[O-])c1)c1ccncc1	-5	29	-2	5.6*	3	10	4.9*
Cc1ccsc1C(=O)N(Cc1nnc(-c2ccccc2Cl)o1)C1CC1	-3	12	-4	0	0	18	.
SMILES	bovine MsrA act	HTR5A inv ag	MOR-DOR ag	MsrA inhibitor	HTR5A ag ctr	MOR-DOR inv ag	MsrA conf
COc1ccc2[nH]cc(CCNC(=S)NC3CCCC3)c2c1	-6	24	-2	-2	-2	9	.
Cc1ccc(/C=N/NC(=O)c2nnn(-c3nonc3N)c2C(C)C)o1	-3	0	-1	4.8*	0	7	4.8*
C=CCN1C[C@@H](COCc2ccccc2)OCCS1(=O)=O	.	.	.	3	.	.	.
O=C(c1ccccc1)N(Cc1ccccc1)c1ccccn1	-3	-20	-1	-2	-2	7	.
CCOC(=O)c1cccc(S(=O)(=O)N(CCO)Cc2cc3cc(OC)c(OC)cc3[nH]c2=O)c1	-6	-3	-1	5.1*	-2	8	2
O=C(COC(=O)c1ccc([N+](=O)[O-])o1)NCc1ccc(F)cc1	3	-6	3	1	2	-13	.
COc1cccc(-c2cc(C(=O)N/N=C/c3cccc(OC)c3OC)c3ccccc3n2)c1	-2	-11	-1	1	5	6	.
O=C(Cc1ccc(NC(=O)C2CCN(C(=O)CCc3ccccc3)CC2)cc1)Nc1cccc(C(=O)N2CCCC2)c1	.	.	.	3	.	.	.
Cc1cc(C(=O)N/N=C/c2ccc[nH]2)no1	-9	17	-4	5	-4	19	.
COc1ccc2cc(S(=O)(=O)c3ccccc3)c(=O)oc2c1	-5	-16	14	5.3*	5	-68	4
COc1cc(OC)c(OC)cc1/C=N/NC(=O)c1cnccn1	-2	-12	-5	6.2*	4	27	4
CCCc1c(C)nn(C(=O)/C(C#N)=N/Nc2ccccc2[N+](=O)[O-])c1C	-10	-10	0	10*	-1	1	6.9*
COC(=O)[C@@]12C[C@@H](CC(=O)NCc3ccc(C)o3)C(=O)N(Cc3ccc4c(c3)OCO4)C1=CCC(C)(C)C2	.	.	.	2	.	.	.
COc1ccc(/C=N/N=C(\N)c2nonc2N)cc1	-1	7	-1	5.3*	-3	5	3
O=C(O)c1ccc(N2C(=O)c3cccc4c(C(=O)O)ccc(c34)C2=O)cc1	-4	.	.	5.5*	.	.	2
Cc1ccc[n+](/C(=C\C(=C=[N-])C#N)C(=O)c2ccc(Cl)cc2)c1	-6	0	-1	4.8*	0	7	5.0*
COC(=O)c1cc2c(c3c4cc(F)ccc4n(S(=O)(=O)c4ccc(C)cc4)c13)C(=O)N(Cc1ccc(C(F)(F)F)cc1)C2	.	.	.	-1	.	.	.
Cc1cc(=O)[nH]c(N/N=C/c2cccc([N+](=O)[O-])c2)n1	.	.	.	1	.	.	.
CC(=O)c1cnc(Nc2cccc(Cl)c2Cl)s1	3	9	-3	4.8*	-4	16	2
O=C(COC(=O)c1cnccn1)c1ccc([N+](=O)[O-])cc1	-5	-20	-4	-2	-2	22	.
COc1ccc(/C=C/C(=O)OCC(=O)Nc2ccc(S(N)(=O)=O)cc2)cc1OC	-7	9	-3	4.8*	-1	15	2
NC(=O)c1ncn([C@@H]2O[C@H](C(=O)N3CCCN(Cc4ccccc4F)CC3)[C@@H](O)[C@H]2O)n1	.	.	.	-1	.	.	.
C=CCN1C(=O)C(CC(=O)O)S/C1=N/N=C/c1ccc(N(CC)CC)cc1 (stereo not given)	-3	6	-2	5.0*	-2	9	3
COC1=C/C(=C/c2c(N)n3nc(-c4ccc(C)cc4)sc3nc2=O)C=CC1=O	-5	5	-2	4	-2	11	.
Nc1ccc(-c2nc3ncccc3o2)c(O)c1	-7	11	-4	9.8*	-3	20	7.2*
Cc1cc(N/N=C/c2ccc(N(C)C)cc2)c2ccccc2n1	-4	-10	1	5.0*	-2	-6	1
COc1cccc2cc(C(=O)Oc3ccc(NC(C)=O)cc3)c(=O)oc12	-3	11	-2	4.7*	-4	14	1
COc1ccc(NS(=O)(=O)c2cccc(C(=O)NN=Cc3cc(Br)c(O)c(Br)c3)c2)cc1	-6	2	-3	5.7*	0	16	4.9*
